Structures are written as SMILES. About 83,000 compounds went through this panel and 20% of them were active in at least one assay; those are over-represented in the sample as a whole.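 Single-dose data. Exposure time 48 hours. Values below 10 considered active.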 Values without a mark were called inactive. Calls of active or inactive are those of the source.

Among the test systems are NCI-H23 lung; NCI-H226 lung; NCI-H322M lung; HOP-62 NSCLC; NCI-H460 lung; HOP-92 NSCLC; NCI-H522 lung; A549/ATCC NSCLC; 786-0 renal; COLO 205 colon; DU-145 prostate; K-562 leukemia; MALME-3M melanoma; MDA-MB-231 breast; RXF 393 renal; SF-268 CNS; SF-295 CNS; SF-539 CNS; UACC-257 melanoma; M14 melanoma.
Test in all cases: NCI-60 one-dose screen, 48 h (100 = growth as untreated, 0 = no growth, -100 = all killed)
Settings in all cases: 10 µM unless noted

Turning to `O=[N+]([O-])c1cccc(-c2nc3sccn3c2-c2ccnc(NCCCNS(=O)(=O)c3cccc(F)c3)n2)c1`, the growth is -9.68% (active) with NCI-H23 lung; -5.67% (active) in the experiment on NCI-H226 lung; 45.2% in the experiment with NCI-H322M lung; 13.1% with HOP-62 NSCLC; 16.3% with NCI-H460 lung; 46.3% with HOP-92 NSCLC. Further, the growth with NCI-H522 lung was -8.69% (active); with A549/ATCC NSCLC, 7.27% (active); in the experiment with 786-0 renal, 43.4%; with COLO 205 colon it was -2.26% (active); with DU-145 prostate it was 9.77% (active); in the experiment with K-562 leukemia, 4.26% (active). For the same molecule, the growth is -10.6% (active) in the experiment on MALME-3M melanoma; 47.6% with MDA-MB-231 breast; 52% with RXF 393 renal; 11.8% with SF-268 CNS; 5.83% (active) with SF-295 CNS; 34.8% in the experiment with SF-539 CNS. In addition, the results for the growth in the experiment with UACC-257 melanoma and in the experiment with M14 melanoma were -15.2% (active) and -1.16% (active), respectively.
With `CCNS(=O)(=O)c1ncnc2nc[nH]c12`, the growth in the experiment with NCI-H23 lung is 97.1%; in the experiment on NCI-H226 lung it was 120%; in the experiment on NCI-H322M lung, 111%; in the experiment on HOP-62 NSCLC, 105%; in the experiment on NCI-H460 lung, 104%; in the experiment on HOP-92 NSCLC, 98.6%. The growth in the experiment with NCI-H522 lung is 88.5%; with A549/ATCC NSCLC, 119%; with 786-0 renal, 104%; with COLO 205 colon, 112%; in the experiment on DU-145 prostate, 102%; in the experiment on K-562 leukemia, 109%. The growth in the experiment with MALME-3M melanoma is 116%; with MDA-MB-231 breast it was 119%; with RXF 393 renal, 122%; in the experiment on SF-268 CNS, 132%; in the experiment on SF-295 CNS it was 109%; in the experiment on SF-539 CNS, 95.9%. In addition, the growth was 126% with UACC-257 melanoma and 119% in the experiment on M14 melanoma.
For `O=c1c2c3c(sc2n2c(CCl)nnc2n1Cc1ccccc1)CCCC3`, the growth with NCI-H23 lung is -42.1% (active); with NCI-H226 lung, -60.9% (active); in the experiment with NCI-H322M lung it was -97% (active); with HOP-62 NSCLC, 54.7%; in the experiment with NCI-H460 lung, -11.5% (active); with HOP-92 NSCLC, -81.7% (active). Moreover, the growth in the experiment with NCI-H522 lung was -57.1% (active); in the experiment on A549/ATCC NSCLC it was 28.5%; in the experiment with 786-0 renal, -18% (active); in the experiment with COLO 205 colon it was -39.1% (active); with DU-145 prostate, -11.9% (active); with K-562 leukemia it was -65.2% (active). In addition, the growth with MALME-3M melanoma was -71.4% (active); in the experiment with MDA-MB-231 breast, -60.2% (active); in the experiment on RXF 393 renal it was -39.1% (active); with SF-268 CNS it was -59.2% (active); in the experiment on SF-295 CNS, 126%; in the experiment with SF-539 CNS, -85.5% (active). Moreover, the growth is -53.6% (active) in the experiment on UACC-257 melanoma and -49.9% (active) in the experiment with M14 melanoma.
For `CCN(CC)Cc1cc(Nc2c3ccc(Cl)cc3nc3c(C)cccc23)ccc1O`, the growth in the experiment with NCI-H23 lung is -75.5% (active); in the experiment with NCI-H226 lung, -28.1% (active); in the experiment on NCI-H322M lung, -25.6% (active); in the experiment with HOP-62 NSCLC it was -74.6% (active); with NCI-H460 lung, -78.1% (active); in the experiment on HOP-92 NSCLC, -62.7% (active). Besides, the growth in the experiment on NCI-H522 lung is -77.2% (active); with A549/ATCC NSCLC, -15.5% (active); in the experiment on 786-0 renal, -91.6% (active); in the experiment with COLO 205 colon, -92.4% (active); in the experiment on DU-145 prostate, 2.09% (active); in the experiment with K-562 leukemia, -31% (active). The growth was -87% (active) with MALME-3M melanoma; -48.6% (active) in the experiment with MDA-MB-231 breast; -74.3% (active) in the experiment on RXF 393 renal; -79.8% (active) with SF-268 CNS; -43.6% (active) in the experiment on SF-295 CNS; -96.5% (active) with SF-539 CNS. Moreover, the growth is -85.2% (active) with UACC-257 melanoma and -88.5% (active) in the experiment on M14 melanoma.
`NS(=O)(=O)N(c1cc(C(F)(F)F)cc(C(F)(F)F)c1)C1CCN(Cc2ccc(F)cc2)CC1`: the growth was 55.5% in the experiment with NCI-H23 lung; 69.3% with NCI-H226 lung; 81.7% with NCI-H322M lung; 77.3% with HOP-62 NSCLC; 58.4% with NCI-H460 lung; 34.9% in the experiment with HOP-92 NSCLC. The growth was 43.2% with NCI-H522 lung; 66.5% in the experiment with A549/ATCC NSCLC; 55.5% in the experiment with 786-0 renal; -62.7% (active) in the experiment with COLO 205 colon; 99% in the experiment with DU-145 prostate; 26.1% in the experiment with K-562 leukemia. Further, the growth in the experiment on MALME-3M melanoma is 29%; in the experiment on MDA-MB-231 breast, 67.7%; with RXF 393 renal, 41.7%; in the experiment with SF-268 CNS it was 79.9%; in the experiment on SF-295 CNS it was 81.6%; with SF-539 CNS, 83.1%. The growth is 62.1% in the experiment with UACC-257 melanoma and 46.6% in the experiment on M14 melanoma.
`Cc1cc(Cl)ccc1Nc1nc(C(F)(F)F)ccc1C(=O)N/N=C/c1ccc(F)cc1`: the growth is 16.4% with NCI-H23 lung; 22.9% with NCI-H226 lung; 9.9% (active) with NCI-H322M lung; 5.92% (active) in the experiment on HOP-62 NSCLC; 2.29% (active) in the experiment with NCI-H460 lung; -18.1% (active) with HOP-92 NSCLC. Moreover, the growth in the experiment on NCI-H522 lung was -9.21% (active); with A549/ATCC NSCLC, 16.5%; in the experiment on 786-0 renal, -50.7% (active); in the experiment on COLO 205 colon, 13.9%; in the experiment with DU-145 prostate it was 35.2%; in the experiment with K-562 leukemia, 5.33% (active). Further, the growth is 6.12% (active) in the experiment on MALME-3M melanoma; -9.74% (active) in the experiment on MDA-MB-231 breast; 17.8% in the experiment on RXF 393 renal; 19.6% in the experiment on SF-268 CNS; 17.4% in the experiment on SF-295 CNS; 24.6% with SF-539 CNS. Moreover, the growth is 8.52% (active) with UACC-257 melanoma and 2.84% (active) in the experiment on M14 melanoma.
In the case of `CC1(C)CC(C(=O)OCCCCCCCCCCC[P+](c2ccccc2)(c2ccccc2)c2ccccc2)C(C)(C)N1O` (stereo not given), the growth was -61.1% (active) in the experiment with NCI-H23 lung; -65.6% (active) in the experiment on NCI-H226 lung; -20.6% (active) in the experiment on NCI-H322M lung; -45.5% (active) in the experiment with HOP-62 NSCLC; -79.8% (active) in the experiment on NCI-H460 lung; -68.8% (active) with HOP-92 NSCLC. Moreover, the growth with NCI-H522 lung is -29.4% (active); in the experiment with A549/ATCC NSCLC it was -42.6% (active); in the experiment with 786-0 renal it was -75.4% (active); with COLO 205 colon, -79.9% (active); with DU-145 prostate, -85.3% (active); in the experiment on K-562 leukemia, -76.3% (active). Further, the growth in the experiment with MALME-3M melanoma is -68.3% (active); in the experiment on MDA-MB-231 breast, -70.2% (active); in the experiment with RXF 393 renal it was -68.8% (active); in the experiment with SF-268 CNS it was -92.9% (active); in the experiment on SF-295 CNS, -71.3% (active); with SF-539 CNS it was -93.1% (active). In addition, the growth is -77.1% (active) with UACC-257 melanoma and -13.2% (active) in the experiment on M14 melanoma.

The values above are taken from PubChem BioAssay (NCI).
